Screening data deposited in PubChem by National Center for Advancing Translational Sciences (NCATS).
An excerpt weighted towards active compounds, which were near 14% of everything screened.
Sm TGR block – inhibitors of Schistosoma mansoni thioredoxin glutathione reductase; AID 485364; 3% of 360,000 active; Q962Y6; purified TGR, DTNB reduction, TNB absorbance 405 nm; Potency, µM (titrated, usually from 114 µM), for the others: at the top dose activity change, negative = inhibition, hits mostly inhibitors; further: potency means the concentration at half of the fitted maximal effect; nearly all actives have a fitted effect of over 60% in size
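TGR 20 nM + NADPH 100 uM (dispensed conc.), cpd preinc 15 min RT; start with NADPH (500 uM addition) then DTNB (15 mM addition). Kinetic TNB absorbance, 405 nm filter. Four-parameter Hill fit across titration.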
Pf growth 96h – P. falciparum growth inhibition at 96 hours; P. falciparum luciferase reporter growth, 96 h; Potency, µM (series often up to 28.7 µM), inactives show at the highest dose activity change, negative = inhibition, usual class: inhibitors; 6.9% of 320,000 active; AID 504834; further: potency means the concentration at half of the fitted maximal effect
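Readout is luminescence from an integrated firefly luciferase in P. falciparum. Red cells, 2% hematocrit and 0.05% parasitemia final, were cultured with compound through two parasite generations (96 hours) at 37 C, 5% CO2.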
FBPA Giardia inh – blocks Giardia fructose-bisphosphate aldolase activity; Potency, µM (series often up to 59.6 µM), inactives show at the highest dose activity, negative = inhibition, actives largely listed as inhibitors; 0.71% of 290,000 active; purified Giardia FBPA; A8B2U2; further: potency means the concentration at half of the fitted maximal effect; nearly all actives have a fitted effect of over 55% in size
Target sequence (A8B2U2 whole entry, looked up): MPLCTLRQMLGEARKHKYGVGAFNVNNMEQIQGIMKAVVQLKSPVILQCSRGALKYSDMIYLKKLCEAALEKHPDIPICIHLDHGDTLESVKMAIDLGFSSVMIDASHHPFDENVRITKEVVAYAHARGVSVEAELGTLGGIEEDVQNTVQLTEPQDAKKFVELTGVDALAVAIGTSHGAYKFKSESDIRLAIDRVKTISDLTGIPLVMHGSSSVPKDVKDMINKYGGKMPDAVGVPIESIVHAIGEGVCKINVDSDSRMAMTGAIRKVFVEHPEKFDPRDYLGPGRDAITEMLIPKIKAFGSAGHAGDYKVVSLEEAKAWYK
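Giardia FBPA (40 nM reagent) was preincubated 10 min at RT with compound (up to 57.5 uM final), then substrate plus GAPDH/TPI/NAD/arsenate coupling system with diaphorase/resazurin was added; resorufin fluorescence (525/598 nm) was read after 20 min.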
HCMV inh – human cytomegalovirus inhibition. HFF cells, HCMV-luciferase reporter, 72 h; active compounds read low. activity change, negative = inhibition, % at 57.5 µM. 4.5% of 410,000 active. AID 1259415; in the data active means activity change below about -60%; inconclusive means no clear call, values can overlap the other calls; inactive means above about -39%
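HFF cells seeded 16 h at 37C, treated with compounds, infected with luciferase-reporter HCMV at MOI 1 PFU/cell; luciferase read at 72 h post infection, normalized to buffer-only and Salinomycin controls.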
Pf growth 48h – inhibits P. falciparum growth in the first generation, 48 h. P. falciparum luciferase growth in erythrocytes, 48 h. Potency, µM (highest dose often 28.7 µM), for the others: top-dose activity change, negative = inhibition, usual class: inhibitors. 5.9% of 310,000 active. AID 504832; further: potency means the concentration at half of the fitted maximal effect
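Here the parasites carry a stable luciferase gene and grow inside erythrocytes in Albumax-based RPMI medium with compound for one erythrocytic cycle. Activity is scored as loss of luminescent signal.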
* marks the source's active call; other numbers are inactive results; ? = inconclusive; · = no result shown; ! = repeats disagree; [ ] = dose if it differs, or a comment. Unless noted, the call rests on the fitted dose curve; in most records, active means well fitted curve in the direction sought with a large enough effect; inconclusive means small, poorly fitted or top-dose-only effect, or another doubt; inactive means no such curve, though single readings can be large; an effect the other way counts as inactive or inconclusive. On the % scale 0 is the no-effect control and ±100 the full control effect.

SMILES	Sm TGR block	Pf growth 96h	FBPA Giardia inh	HCMV inh	Pf growth 48h
Clc1nc(-c2ccccn2)nc2scc(-c3ccccc3)c12	-12%	-44%	8%	-66*	?
CC1(C)C2CCC1(C)C(OC(=O)c1ccccc1C(=O)O)C2 (stereo not given)	-8%	-2%	6%	-9	?
O=C(COC(=O)CSc1ccc(Cl)cc1)NCCc1ccccc1	-4%	2%	·	-30	23%
COc1ccc(NC(=O)c2c(C)nn(Cc3ccccc3)c2Cl)cc1S(=O)(=O)N1CCOCC1	0%	?	3%	-72*	-20%
C=CC[C@@H](CC(=O)N[C@H](CO)Cc1ccccc1)C(=O)NC[C@H](OC(=O)[C@@H](CC=C)Cc1ccc(F)cc1)c1ccccc1	·	·	·	-32	·
CC(C)NC[C@@H](O)COc1ccc(COCCOC(C)C)cc1	·	·	10%	·	·
C=C(C)COc1ccc(-c2[nH]ncc2-c2ccc(OC)c(OC)c2)c(O)c1	4%	2.3µM*	-1%	?	1.9µM*
C=C[C@@]1(C)C[C@H](OC(=O)CSC(C)(C)CNC(=O)[C@@H](N)C(C)C)[C@@]2(C)C(C)CC[C@@]3(CCC(=O)[C@@H]32)[C@H](C)[C@H]1O (stereo not given in full)	·	-18%	·	·	1.1µM*
OC(CNCc1ccccc1)COc1ccccc1 (stereo not given)	?	25%	·	-2	?
COc1cccc(NS(=O)(=O)NC(=O)c2c(C)[nH]c3ccccc23)c1	3%	?	3%	-27	31%
COc1cccc2c1cc1c(=O)n(CC(=O)NCCCN3CCCCC3)nc(C)n12	-1%	?	·	·	13%
CC(=O)Nc1ccc(NC2=C/C(=N/S(=O)(=O)c3cccs3)c3ccccc3C2=O)cc1	-34%	104%	?	-101*	0.15µM*
O=C(CCl)c1ccc2c(c1)CCN2C(=O)C1CC1	7.1µM*	10µM*	-10%	·	-15%
c1ccc2c(c1)CSc1ccccc1N2	·	·	·	31	·
O=c1[nH]c2cc3c(cc2cc1CN(CCc1ccccc1)Cc1nnnn1C1CCCC1)OCCO3	45µM*	43%	?	·	22%
Cc1ccc(Cn2cc(S(=O)(=O)c3cccc(C)c3)c(=O)c3cc(F)c(N4CCOCC4)cc32)cc1	1%	·	·	-27	·
CN(C)S(=O)(=O)c1ccc(-c2csc(N/N=C/c3ccc(O)cc3)n2)cc1	-19%	0.066µM*	-15%	?	0.33µM*
COc1cccc(C(=O)NCC(c2cccnc2)N2CCN(c3ccccc3OC)CC2)c1 (stereo not given)	-36%	?	-25%	·	12µM*
O=C(Nc1ccccc1)N1CC2(CCN(C(=O)c3cc(C(F)(F)F)cc(C(F)(F)F)c3)CC2)C1	·	·	-1%	·	·
O=C(O)CSc1cc(C(=O)c2cc(F)ccc2O)cn2c(=O)c3c(-c4ccccc4)csc3nc12	?	?	19%	4	8.3µM*
O=C(CCS(=O)(=O)c1ccccc1)N(Cc1cccnc1)c1nc2ccc(F)cc2s1	0.89µM*	·	·	53	·
Cc1ccc(N2CCN(S(=O)(=O)N3CCCCC3)CC2)cc1C	0%	23%	6%	-69*	21%
CCN(CC)c1ccc(NC(=O)CSc2ccsc2[N+](=O)[O-])c(C)c1	-25%	4%	-13%	-21	-28%
COc1ccc2c(c1)Sc1ccccc1N2	22µM*	?	-12%	-81*	-9%
Cc1ccc(S(=O)(=O)N2C[C@H]3n4c(=O)ccc(=O)n4C[C@H](OC(=O)NCC4CCCCC4)[C@@]3(O)C2)cc1	·	·	·	-102*	·
Nc1cc(F)ccc1N1CCCCCC1	-25%	144%	-27%	-31	1µM*
CC(O)C(NS(=O)(=O)c1ccc(Cl)cc1)C(=O)OCC(=O)c1ccc2c(c1)NC(=O)CO2 (stereo not given)	·	·	·	-1	·
Fc1ccccc1N1CC(c2ccccc2)C(c2cccs2)=N1 (stereo not given)	-18%	12µM*	-1%	?	·
Cc1ccc(C)c(S(=O)(=O)/N=C2\C=C(NS(=O)(=O)c3ccccc3)C(=O)c3ccccc32)c1	?	?	·	18	?
CNc1cncc(-c2ccc(OCCCN(C)C)nc2)n1	·	·	·	-11	·
